The text below walks through data of PubChem BioAssay AID761 (NMMLSC, 2007).

Hit rate of the full screen: of about 190,000 compounds, about 400 (0.21%) were called active. About 2% were inconclusive and are not listed. The sample holds actives, similar compounds and a random draw of the others, so the mix is not that of the screen.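 How the source made its calls: active means percent activity GTP binding at least 20 points away from the 100% baseline, either down as inhibitor or up as activator; inconclusive means compound flagged as likely green fluorescent from well-wide comparison; inactive means the rest.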

Chain of Cell division control protein 42 homolog (Homo sapiens) (P60953 whole entry, looked up): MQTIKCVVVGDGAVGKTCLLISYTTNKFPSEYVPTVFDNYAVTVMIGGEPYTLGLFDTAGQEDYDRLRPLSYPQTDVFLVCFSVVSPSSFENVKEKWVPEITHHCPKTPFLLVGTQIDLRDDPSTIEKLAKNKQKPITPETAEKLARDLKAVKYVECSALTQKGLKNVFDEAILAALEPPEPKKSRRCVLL

This test addresses Cell division control protein 42 homolog (Homo sapiens) (UniProt P60953). Nature of the test: wildtype Cdc42 fluorescent GTP binding changes, either direction – biochemical, multiplex bead flow cytometry, Bodipy-GTP, primary screen (AID 761).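 Further: median bead fluorescence of bound Bodipy-FL-GTP at 100 nM; 0% = excess unlabeled GTP control and 100% = no compound control.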 As to conditions: GST-Cdc42 beads, at 10 µM, actives lie on both sides.
Turning to `Cc1ccc(S(=O)(=O)NC(C(=O)N2CCOCCOCCOCCOCC2)c2ccccc2)cc1` (configuration not stated), the percent activity (GTP binding) is 100% (inactive).
In the case of `OC1CCCN(c2ncnc3c2nnn3Cc2c(F)cccc2Cl)C1` (configuration not stated), the percent activity (GTP binding) is 94% (inactive).
The same measure for `Cc1ccc(NC(=S)NC(=O)c2ccc(-c3ccccc3)cc2)c(C)c1`: 99% (inactive); for `Cc1ccc(CSc2nc3[nH]ncc3c(=O)[nH]2)cc1`: 76% (active); for `Cc1ccccc1CN1C[C@@H]2C[C@@H](c3ccc4nsnc4c3)N3CCC[C@@]23C1=O`: 101% (inactive).
The result for `C=CCN(CC=C)S(=O)(=O)c1ccc(C(=O)Nc2sc3c(c2C(N)=O)CCCCC3)cc1` reads 104% (inactive).
Regarding `CCOC(=O)c1nc(Nc2ccc(C(=O)OC)cc2)c2ccccc2n1`, the percent activity (GTP binding) was 74% (active).
The result for `O=C(COC(=O)C1CCCCC1)Nc1ccc([N+](=O)[O-])cc1` reads 96% (inactive).
Take `Cc1cc(C)cc(NC(=O)Cn2cnc3c(nnn3Cc3ccc(F)cc3)c2=O)c1`: the percent activity (GTP binding) was 93% (inactive).
The same measure for `COc1ccccc1C(=O)CSc1cccc[n+]1[O-]`: 94% (inactive); for `Cc1cccc(C(=O)NNC(=O)c2cccc([N+](=O)[O-])c2)c1`: 105% (inactive).
For the compound `O=C(/C=C/c1ccc(Cl)cc1)Nc1ccc(S(=O)(=O)Nc2ncccn2)cc1`, the percent activity (GTP binding) is 98% (inactive).
The result for `CCn1c(COc2c(C)cccc2C)nnc1SCc1nc2ccccc2c(=O)[nH]1` reads 94% (inactive); that for `Cc1ccccc1NC(=S)NNC(=O)c1cccc(Br)c1`, 91% (inactive); that for `CC(=O)Nc1ccc(NC(=O)CSc2nnc(COc3ccccc3C)n2CC2CCCO2)cc1` (configuration not stated), 99% (inactive).
The same measure for `O=C(Nc1ccc([N+](=O)[O-])cc1)C1CC12CCC2` (configuration not stated): 96% (inactive); for `CCn1nc(C)c(CN2CCN(Cc3ccc(OC)c(C)c3C)C(CCO)C2)c1C` (configuration not stated): 97% (inactive).
The same measure for `O=C(C1CCCO1)N1CCN(C(=S)NC2CC2)CC1` (configuration not stated): 98% (inactive); for `C/C(Cn1nnc2ccccc21)=N\OC(=O)c1cc(F)c(F)cc1Cl`: 89% (inactive); for `Cc1ccc(CN2CCN(Cc3ccc4ncccc4c3)CC2CCO)cc1` (configuration not stated): 94% (inactive).
As to `COC(=O)C1=CN(Cc2ccc(OC)c(OC)c2)C=C(C(=O)OC)C1c1cccs1`, the percent activity (GTP binding) is 99% (inactive).
For the compound `CSc1nc2nc(-c3cccc(C(F)(F)F)c3)ccn2n1`, the percent activity (GTP binding) was 93% (inactive).
The same measure for `COc1ccc(CN(C)Cc2nc3cc(OC)c(OC)cc3c(=O)[nH]2)c(OC)c1`: 105% (inactive); for `COc1ccccc1CNC(=O)c1cc(=O)c2ccccc2o1`: 96% (inactive); for `COc1ccc(C(=O)C2CCCN(C(=O)c3cc4nc(C)cc(C)n4n3)C2)cc1F` (configuration not stated): 99% (inactive).
`CCC(C)(C)NC(=O)C(c1cccc(OC)c1OC)N(CC(C)C)C(=O)CCC(=O)Nc1cc(C)on1` (configuration not stated): the percent activity (GTP binding) was 99% (inactive).
The same measure for `Cc1ccc(/C([O-])=C(/C(=S)NCc2ccco2)[n+]2ccccc2)cc1[N+](=O)[O-]`: 95% (inactive); for `CN(C)c1nnnn1-c1ccc(Cl)cc1`: 96% (inactive); for `CC(=O)c1ccccc1NC(=O)CC1(CC(=O)O)CCCCC1`: 95% (inactive).
The result for `Cc1cc(N/N=C/c2ccccc2F)c2ccccc2n1` reads 96% (inactive).
Regarding `Cc1nc(S(=O)(=O)c2ccc(Br)cc2)nc2c1CCC2`, the percent activity (GTP binding) was 94% (inactive).
The same measure for `COc1cccc(NC(=O)CC2C(=O)NCCN2C(=S)Nc2ccc(F)cc2)c1` (configuration not stated): 97% (inactive).
The same measure for `O=C(O)/C=C/c1cn(Cc2ccccc2)nc1-c1cccs1`: 135% [activator] (active).
The same measure for `O=C(/C=C/c1ccccc1)Oc1coc(CSc2ncccn2)cc1=O`: 91% (inactive); for `COc1ccc(CN2CCCC(CNC(=O)c3ccc(F)cc3)C2)cc1OC` (configuration not stated): 97% (inactive).
Take `O=C(CCN1CCN(C/C=C/c2ccccc2)CC1)Nc1cccc(F)c1`: the percent activity (GTP binding) was 98% (inactive).
For `COc1ccc(NC(=O)c2c(SC)nsc2SC)cc1`, the percent activity (GTP binding) was 105% (inactive).
The result for `C=CCN(CC=C)S(=O)(=O)c1ccc(C(=O)Nc2nc3c(s2)CCc2ccccc2-3)cc1` reads 138% [activator] (active).
Turning to `O=C(OCC1O[C@@H](OC(=O)c2cc(O)c(O)c(O)c2)[C@@H](OC(=O)c2cc(O)c(O)c(O)c2)[C@@H](OC(=O)c2cc(O)c(O)c(O)c2)[C@@H]1OC(=O)c1cc(O)c(O)c(O)c1)c1cc(O)c(O)c(O)c1` (some centres not stated), the percent activity (GTP binding) is 79% (active).
The same measure for `O=C(CSc1ccccc1)Nc1ccc(NC(=O)c2ccco2)cc1`: 100% (inactive); for `CC(/C=N/NC(=O)c1ccncc1)=C\c1ccco1`: 99% (inactive); for `O=C(CSc1ncnc2c1nnn2Cc1ccc(F)cc1)NC1CCCC1`: 96% (inactive).
With `Cc1nc([N+](=O)[O-])cn1CC(=O)Nc1ccc2c(c1)OCO2`, the percent activity (GTP binding) was 94% (inactive).
The same measure for `Cn1cnnc1Sc1ccc(S(C)(=O)=O)cc1[N+](=O)[O-]`: 99% (inactive).
The result for `CCOC(=O)CSc1nc2c(sc(=S)n2CCc2ccccc2)c(=O)n1Cc1ccco1` reads 99% (inactive).
The result for `O=C(COC(=O)CCc1ccc(S(=O)(=O)N2CCOCC2)cc1)Nc1cccc(Cl)c1` reads 97% (inactive); that for `C=CCO/N=C/C1=C(O)C(C(=O)OC)C(C)(C)CC1=O` (configuration not stated), 108% (inactive); that for `COc1ccc(Cl)cc1NC(=O)NC(C)C(C)(C)C` (configuration not stated), 101% (inactive).
Turning to `CCOc1cc(N2CCOCC2)c(OCC)cc1NC(=O)c1ccc(C)s1`, the percent activity (GTP binding) is 94% (inactive).
The result for `CCNC(=O)COc1cc(C)c(Br)c(C)c1` reads 105% (inactive).
The result for `CCNC(=O)COC(=O)CCNC(=O)c1cccc(C)c1` reads 102% (inactive); that for `COCCN(Cc1nc(-c2ccc(C(F)(F)F)cc2)no1)C(C)C`, 94% (inactive).
The same measure for `CC(=O)Nc1nc(N(C)C)nc(N(C)C)n1`: 97% (inactive).
Take `S=C(Nc1cccc(Br)c1)N1CCn2cccc2C1c1cccnc1` (configuration not stated): the percent activity (GTP binding) was 96% (inactive).
The result for `CCOC(=O)N1CCN(CC(=O)Nc2ccc(F)cc2)CC1` reads 96% (inactive).
As for `O=C(NN=C1CCC(=NNC(=O)c2cccnc2)CC1)c1cccnc1`, the percent activity (GTP binding) is 96% (inactive).
Turning to `O=C(O)/C=C/c1ccc(OCCCF)cc1`, the percent activity (GTP binding) is 101% (inactive).
With `CC(C)(C)c1ccc(C(=O)CSc2ncn[nH]2)cc1`, the percent activity (GTP binding) is 103% (inactive).
Turning to `CCOc1cc2[nH]c(=O)n(Cc3ccc(C(=O)NCCCN4CCCC4=O)cc3)c(=O)c2cc1OCC`, the percent activity (GTP binding) is 98% (inactive).
The same measure for `O=C(c1cccc([N+](=O)[O-])c1)N1CCN(C(=O)c2ccco2)CC1`: 94% (inactive).
The result for `O=C(c1ccc(OC2CCN(Cc3ccccn3)CC2)cc1)N1CCCCCC1` reads 96% (inactive); that for `CC(=O)NC1C(OCc2ccccc2)OC(COC(C)=O)C(OC(C)=O)C1OC(C)=O` (configuration not stated), 104% (inactive).
